Bioassay records as filed in PubChem.
Rows were chosen to be rich in hits. Some 5.8% of all compounds tested hit in one or more screens of this group.
KB-3-1 tox = kills parental KB-3-1 adenocarcinoma cells; KB-3-1 viability, CellTiter-Glo ATP luminescence, 72 h; Potency, µM (titrated, usually from 46.1 µM), actives largely listed as cytotoxic; 1.4% of 400,000 active; AID 1347075; note: % is set by controls: 0 for no effect and ±100 for the full control effect; nearly all actives have a fitted effect of over 60% in size
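Cytotoxicity measured as CellTiter-Glo luminescence after 72 h at 37 C. Compound titrations were pinned onto drug-naive KB-3-1 parental adenocarcinoma cells grown in DMEM with 10% FBS, and normalized data fitted to concentration-response curves.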
MCF10A rerep = DNA re-replication induction in MCF 10a cells; Potency, µM (titrated, usually from 46.1 µM), for the others: at the top dose activity, positive = re-replication, hits mostly activators; AID 624296; MCF 10A DNA re-replication, Hoechst nuclear intensity, 48 h; 2.9% of 350,000 active; note: % of control where 0% means no effect; nearly all actives have a fitted effect of over 50% in size
SW480 rerep = inducers of DNA re-replication in SW480 colon cancer cells; SW480 DNA re-replication, Hoechst DNA content imaging, 48 h; Potency, µM (top dose mostly 46.1 µM), for inactives: at the top dose re-replication activation, hits mostly activators; 1.8% of 340,000 active; AID 624297; note: % of control where 0% means no effect; nearly all actives have a fitted effect of over 55% in size
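Per well, 250 cells were exposed to pinned compound for 48 hr. Nuclear DNA was visualised with Hoechst (40 min, 37 C) and total object intensity recorded by fluorescence scanning.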
KB-V1 cytotox = KB-V1 MDR subline cytotoxicity; KB-V1 MDR cells viability, CellTiter-Glo, 72 h; Potency, µM (highest dose often 46.1 µM), usual class: cytotoxic; 3.4% of 400,000 active; AID 1347076; note: % is set by controls: 0 for no effect and ±100 for the full control effect; nearly all actives have a fitted effect of over 60% in size
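Compound-treated KB-V1 multidrug-resistant cells, 72 h, 37 degrees C; viability by CellTiter-Glo. Fitted qHTS curves give the values.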
12-LOX inh = inhibitors of human 12S-lipoxygenase ALOX12; AID 1671190; purified 12hLO, xylenol orange hydroperoxide absorbance; P18054; Potency, µM (titrated, usually from 108 µM), for the others: at the highest dose activity change, negative = inhibition, most hits filed as inhibitors; 1.1% of 580,000 active; note: % is set by controls: 0 for no effect and ±100 for the full control effect
Target sequence (P18054 whole entry, looked up): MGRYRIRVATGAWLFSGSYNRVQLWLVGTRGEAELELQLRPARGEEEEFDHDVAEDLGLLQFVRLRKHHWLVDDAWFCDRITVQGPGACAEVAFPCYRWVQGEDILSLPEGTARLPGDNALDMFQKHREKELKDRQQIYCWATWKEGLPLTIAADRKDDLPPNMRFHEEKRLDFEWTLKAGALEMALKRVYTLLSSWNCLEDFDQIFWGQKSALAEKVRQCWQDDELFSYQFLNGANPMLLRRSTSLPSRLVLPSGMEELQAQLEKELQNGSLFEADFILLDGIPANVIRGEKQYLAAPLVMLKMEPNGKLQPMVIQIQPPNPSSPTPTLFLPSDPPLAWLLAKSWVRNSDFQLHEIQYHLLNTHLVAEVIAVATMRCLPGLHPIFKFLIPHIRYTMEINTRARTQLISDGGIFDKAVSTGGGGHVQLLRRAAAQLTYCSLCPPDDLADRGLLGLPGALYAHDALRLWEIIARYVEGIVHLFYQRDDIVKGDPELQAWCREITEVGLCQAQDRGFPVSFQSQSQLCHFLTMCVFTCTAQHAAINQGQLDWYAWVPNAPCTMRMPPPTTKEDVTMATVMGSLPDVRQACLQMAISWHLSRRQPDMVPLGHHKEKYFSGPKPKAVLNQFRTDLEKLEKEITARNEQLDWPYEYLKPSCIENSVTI
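Purified human 12hLO at 150 nM in 25 mM Hepes, 0.01% Triton X-100, pH 7.0, preincubated 15 min at room temperature with compound. Reaction started with 40 uM arachidonic acid, 30 min at room temperature. Hydroperoxide measured by Fe-xylenol orange, 573/405 nm absorbance ratio.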
PINK1 expr mod = changes PINK1 expression; Potency, µM (highest dose often 76.6 µM), inactives show at the highest dose activation (PINK1 increase), usual class: activators; PINK1 immunofluorescence, high-content cytometry, 24 h; 0.2% of 410,000 active; active = well fitted activation curve with a large enough effect; inconclusive = small, poorly fitted or top-dose-only effect; cell line not stated here; note: % of control where 0% means no effect; nearly all actives have a fitted effect of over 65% in size
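Compound titrations (5 concentrations, 24 h) on a stable cell line; DMSO and CCCP controls. Endpoint: fixed-cell PINK1 immunofluorescence with mitochondrial, cell and nuclear markers, scanned by microplate cytometer.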
An asterisk follows results filed as active; i = inactive; ? = inconclusive; nt = no result given; ! = a repeat was not active; [ ] = another dose, or the depositor's remark. Unless noted, calls come from the whole dose curve; as a rule, active = well fitted curve in the direction sought with a large enough effect; inconclusive = small, poorly fitted or top-dose-only effect, or another doubt; inactive = no such curve, though single readings can be large; an effect the other way counts as inactive or inconclusive. Potency is the fitted concentration of half-maximal effect.

SMILES	KB-3-1 tox	MCF10A rerep	SW480 rerep	KB-V1 cytotox	12-LOX inh	PINK1 expr mod
C#CCNC(=O)NCc1ccc(C(=O)NC)cc1	nt	nt	nt	nt	8%	nt
CCCN(Cc1cccs1)C(=O)Nc1cc(Cl)ccc1OC	nt	nt	nt	nt	-1%	nt
CCN1CC=C2C(C#N)=C(N)C(C#N)(C#N)C(c3cc(Cl)ccc3Cl)C2C1 (stereo unspecified)	i	16µM*	8%	i	-13%	?
COc1ccc(CN(C)S(=O)(=O)c2ccc3c(c2)OCCCO3)cc1	nt	nt	nt	nt	4%	nt
O=C(Nc1nnc(-c2ccc(F)cc2)o1)c1cc(Cl)sc1Cl	?	1µM*	29%	i	20%	1%
Cc1ccc2nc(-c3sc4nc(C)cc(C)c4c3N)[nH]c2c1	?	10µM*	12µM*	?	2%	14%
O=C(CN(Cc1cccs1)C(=O)CN1C(=O)COc2ccccc21)NCc1ccco1	i	-5%	-2%	13µM*	-2%	-1%[38.3 µM]
FC(F)(F)c1cc(-c2ccco2)nc(NCCc2ccccc2)n1	i	18µM*	?	i	?	19%
COc1cccc(CCC(=O)N2CCCN(c3cc(-c4ccc(Cl)cc4)[nH]n3)CC2)c1	nt	nt	nt	nt	-4%	nt
Cc1ccc(CNc2nc(-c3ccco3)nn2S(C)(=O)=O)o1	nt	nt	nt	nt	-25%	nt
CCOc1cccc(CNCCO)c1OCc1ccc(Cl)cc1Cl	i	?	?	i	-14%	-1%
CCn1c(C)nc2cc(C(=O)N/N=C/c3ccc(O)c(O)c3O)ccc21	i	24%	-2%	i	-21%	-1%
O=C(Nc1ccc(S(=O)(=O)N2CCCCCC2)cc1)c1ccc(Br)o1	?	14%	6%	5.8µM*	-14%	-2%
Clc1ccc2c(NCCNC3CCCCC3)ccnc2c1	?	?	6.5µM*	?	?	-5%
COC(CNC(=O)C1CCN(C(=O)c2cc3oc(C)cc3n2Cc2c(F)cccc2Cl)CC1)OC	?	0%	-37%	8.2µM*	-13%	9%
CCCCCCCC(=O)N/N=C/C(C)=N/NC(=O)CCCCCCC	nt	nt	nt	nt	-41%	nt
Clc1ccc(OCCN2CCN(c3ncnc4sccc34)CC2)cc1	?	8%	3%	2.9µM*	-6%	1%
COc1cccc(/C=N/NC(=O)c2nc(-c3ccccc3)cc(-c3ccccc3)n2)c1O	?	7%	8.2µM*	?	-17%	0%
Cc1ccc(F)cc1S(=O)(=O)NC(C)CN1CCOCC1 (stereo unspecified)	nt	nt	nt	nt	2%	nt
CC(C)OC(=O)c1cc(C(=O)c2cc(F)ccc2O)coc1=N	i	4%	-8%	i	-26%	-2%
COC(=O)c1cc(Cc2ccc(N)c(C(=O)OC)c2)ccc1N	?	4%	2%	21µM*	-12%	0%
O=C(CCc1ncc(-c2ccc(Cl)cc2)o1)Nc1ccc(F)cc1F	nt	nt	nt	nt	-9%	nt
Cc1ccc(S(=O)(=O)n2nccc2-c2c(-c3ccccc3)noc2C)cc1	?	12µM*	13µM*	?	93%	2%
Cc1ccc(SC(C)C(=O)NC2CCCC2)c(C)c1 (stereo unspecified)	nt	nt	nt	nt	-3%	nt
CCOC(=O)C1CC(c2ccccc2)=NN1c1ccccc1 (stereo unspecified)	i	nt	nt	i	?	4%
SMILES	KB-3-1 tox	MCF10A rerep	SW480 rerep	KB-V1 cytotox	12-LOX inh	PINK1 expr mod
O=C(CCCn1c(=S)[nH]c2cc3c(cc2c1=O)OCO3)N1CCN(c2ccccc2)CC1	i	1%	-8%	i	0%	0%
O=C1CC(c2ccccc2Oc2cccc(Cl)c2)C(n2cncn2)C(=O)C1C1NCCc2ccccc21 (stereo unspecified)	i	?	2%	i	32µM*	1%
COc1cccc(NC(=O)CN(C)C(=O)C(CCSC)NC(=O)c2ccco2)c1 (stereo unspecified)	i	-1%	1%	18µM*	?	-1%
COc1cccc(/C=N/NC(=O)c2[nH]nc3c2CCc2ccccc2-3)c1	10µM*	?	?	?	i	-1%
CCCN(Cc1cc2cc(C)ccc2[nH]c1=O)C(=O)c1cccc([N+](=O)[O-])c1	i	22%	2.3µM*	?	-8%	0%
CCN(CC)S(=O)(=O)c1cccc(NC(=O)c2cncc(Br)c2)c1	i	-1%	18%	i	338%	2%
CC1(C)CC(=O)C2=C(C1)OC(N)=C(C#N)C2C1CC=CCC1 (stereo unspecified)	i	0%	0%	16µM*	-6%	2%[38.3 µM]
COc1ccc(-c2nc(N)n(C(=O)c3ccc(Cl)cc3)n2)cc1	nt	nt	nt	nt	-8%	nt
CCN=c1scc(C)n1/N=C/c1cc(Br)c(O)c(OC)c1	i	21µM*	7%	i	?	3%
N=c1c(C(=O)NCC2CCCO2)cc2c(=O)n3ccccc3nc2n1Cc1cccnc1 (stereo unspecified)	i	13µM*	10µM*	i	?	0%
Cn1c(=O)c2ccccc2n2c(=S)[nH]nc12	i	2%	-13%	i	?	4%
CCc1c(C)sc(NC(=O)c2cccc(F)c2)c1C#N	nt	nt	nt	nt	5%	nt
O=C(COc1ccc(Cl)cc1C1CCCCC1)NCCc1nnc2ccccn12	nt	nt	nt	nt	7%	nt
CC1CCCN(c2ccc(C(=O)O)cc2NS(=O)(=O)c2ccc(Br)s2)C1 (stereo unspecified)	nt	nt	nt	nt	5.6µM*	nt
OC(CNCc1ccc(Cl)cc1)COc1ccccc1 (stereo unspecified)	i	13%	-28%	i	?	1%
CN(C)c1ccc(/C=C/c2cc[n+](C)cc2)cc1	23µM*	?	?	i	1µM*	4%
CCOC(=O)c1c(CSc2ccccc2)n(C)c2cc(Br)c(OCC(O)CNC(CO)(CO)CO)cc12 (stereo unspecified)	?	21µM*	?	i	-15%	-1%
COc1ccccc1-n1c(CCC(=O)O)ccc1-c1ccccc1	i	0%	-10%	?	0%	0%
CCOc1ccc(S(=O)(=O)N2CCCC(C(=O)Nc3ccccc3)C2)cc1 (stereo unspecified)	i	20%	-9%	10µM*	60%	10%
COCCCNC(=O)CC1CC2CCC1C2 (stereo unspecified)	nt	nt	nt	nt	4%	nt
